Consider 40 sequences from the supplement of paper PMC3334620.

Over roughly 33,000 sequences, “E-score (-0.5 to 0.5)” has its median near -0.011; the highest 2% begin near 0.28. The sample as a whole holds a higher share of the highest values than the screen did.

The target of this experiment is T1, Gcr1 (UniProt P07261).
T1 sequence: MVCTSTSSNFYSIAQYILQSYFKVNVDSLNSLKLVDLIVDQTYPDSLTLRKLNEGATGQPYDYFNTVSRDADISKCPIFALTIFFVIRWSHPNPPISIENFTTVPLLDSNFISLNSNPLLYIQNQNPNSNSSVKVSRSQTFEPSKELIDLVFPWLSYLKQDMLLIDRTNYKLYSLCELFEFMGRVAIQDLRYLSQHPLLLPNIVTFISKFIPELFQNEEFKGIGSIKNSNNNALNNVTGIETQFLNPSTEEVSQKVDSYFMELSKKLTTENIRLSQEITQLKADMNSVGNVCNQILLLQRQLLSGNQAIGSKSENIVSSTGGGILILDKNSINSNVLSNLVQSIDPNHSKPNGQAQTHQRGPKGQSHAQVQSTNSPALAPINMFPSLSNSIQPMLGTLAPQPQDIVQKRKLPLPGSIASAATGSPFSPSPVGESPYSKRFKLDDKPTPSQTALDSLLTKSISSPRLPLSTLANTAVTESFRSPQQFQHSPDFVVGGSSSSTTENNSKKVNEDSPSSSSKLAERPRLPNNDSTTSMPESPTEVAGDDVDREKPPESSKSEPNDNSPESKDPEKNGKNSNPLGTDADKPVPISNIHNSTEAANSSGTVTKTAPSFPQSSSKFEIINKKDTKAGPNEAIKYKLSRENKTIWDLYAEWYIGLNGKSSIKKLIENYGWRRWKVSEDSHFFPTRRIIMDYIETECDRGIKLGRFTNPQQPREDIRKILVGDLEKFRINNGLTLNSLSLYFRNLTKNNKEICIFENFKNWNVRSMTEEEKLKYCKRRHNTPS
In words: PBM E-score (8-mer binding enrichment) (E-score (-0.5 to 0.5)); higher = stronger / more preferred TF binding. Particulars: protein concentration: 100 nM; construct: GST-full length. The method, boiled down:
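PURExpress in vitro transcription/translation supplied GST-tagged yeast transcription factors, either full-length or DNA-binding domain. Applied at about 100-200 nM to universal all-10-mer Agilent arrays double-stranded by primer extension, the bound protein was detected with fluorescent anti-GST. E-scores, modified Wilcoxon-Mann-Whitney statistics, were given by the Universal PBM Analysis Suite to ungapped eight-base words pooled with their reverse complements after masliner normalisation.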
For AAGGAAGG, the “PBM E-score” value was -0.0778.
As for GCAACCAA, the figure is 0.302; as for AGGAACCA, 0.203; as for CGTTCCTA, 0.15.
The same measure for ATCACTCC: -0.0513; for GGGCACCA: 0.364; for CAGATGCC: 0.217.
Turning to ATCTAGCC, the “PBM E-score” value is 0.0906.
As for CTGGATCC, the figure is 0.346; as for CTGATCTC, -0.125.
The same measure for CAAAGAAG: 0.184.
As for CAGTCCCA, the figure is 0.0489; as for AGCTAAAC, -0.126.
As for ACCCGGCA, the “PBM E-score” value was found to be 0.125.
For the sequence GGGCGCCA, the “PBM E-score” value came to 0.403.
As to ATAGGATC, the “PBM E-score” value was found to be 0.158.
The same measure for CGAAATAG: 0.131; for GGTCGAGA: -0.0372.
The same measure for CCCGAACA: -0.00034; for AACTACTA: 0.288; for CAGACGCC: 0.329.
As for AATGCCGA, the figure is -0.178.
For CGGTTCCA, the “PBM E-score” value was 0.189.
The same measure for ATCGAGGC: -0.0857; for AGCGCCCG: 0.272.
The same measure for AGGAGCCC: 0.294.
As for GAGTTGCA, the figure is -0.0956.
In the case of CGCCGGGC, the “PBM E-score” value turned out to be -0.0527.
The same measure for CCCCAAGC: -0.00278.
Consider AGGGATTG, for which the “PBM E-score” value is 0.0467.
As for GCAGTGGA, the figure is 0.11.
For the sequence AAGCATCA, the “PBM E-score” value worked out at -0.0253.
The same measure for ATCGATCC: -0.0388; for TCCTCTAA: 0.282; for CACTGGAC: 0.0576.
As for CTTCCAAG, the figure is -0.132; as for AGGCAATC, -0.245.
As for GCTTCCCC, the figure is 0.341; as for GCCGAATA, 0.2; as for TGATCCCA, 0.065.
